Data: PubChem BioAssay (NCATS)
Results filed as inconclusive are left out. Activity calls are given as the source filed them. Calls follow the shape of the dose curve; as a rule, active = well fitted inhibition curve with a large enough effect; inconclusive = small, poorly fitted or top-dose-only effect; inactive = flat fitted curve, though single readings scatter.

Experiments:
Test in all cases: qHTS profiling for inhibitors of Plasmodium falciparum proliferation (AID 504749); also: nearly all actives have a fitted effect of over 60% in size
Settings in all cases: P. falciparum in erythrocytes, SYBR Green DNA, 72 h; series mostly up to 28.7 µM
[1] = system: AA1029
Summary of the method: (§1)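 Quantitative HTS: compounds pinned into medium, infected erythrocytes added (0.3% parasitemia, 2.5% hematocrit), 72 h culture at 37 C under 5% CO2. Saponin/Triton lysis with SYBR Green I, overnight RT, then fluorescence read.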

[2] = system: ATS95
Summary of the method: as §1

[3] = system: C2A
Summary of the method: as §1

[4] = system: CP211
Summary of the method: as §1

[5] = system: CP215
Summary of the method: as §1

[6] = system: CP217
Summary of the method: as §1

[7] = system: CP250
Summary of the method: as §1

[8] = system: CP252
Summary of the method: as §1

[9] = system: CP256
Summary of the method: as §1

[10] = system: CP269
Summary of the method: as §1

[11] = system: CP325
Summary of the method: as §1

[12] = system: CP329
Summary of the method: as §1

[13] = system: FAB9
Summary of the method: as §1

[14] = system: N140
Summary of the method: as §1

[15] = system: P93_24
Summary of the method: as §1

[16] = system: PAD
Summary of the method: as §1

[17] = system: PC15
Summary of the method: as §1

[18] = system: PC26
Summary of the method: as §1

[19] = system: SC27B
Summary of the method: as §1

[20] = system: TAB165
Summary of the method: as §1

Measured: Potency

C/C=C1\C2C=C(C)CC1(N)c1ccc(=O)[nH]c1C2 (stereo not given)
inactive: all assays above
